# Source: PubChem
# Most compounds without a hit are left out; they make up all but 11% or so of the library.
# Tau fibril ThT: blocks human tau fibril formation measured by thioflavin T. P10636. recombinant tau K18 P301L, heparin-induced fibrillization, ThT fluorescence. Potency, µM (highest dose often 57.4 µM), for inactives: top-dose activity, negative = inhibition, actives largely listed as inhibitors. actives 2.1% (n = 270,000). AID 1460; also: potency is read from the fitted curve at half-maximal effect; nearly all actives have a fitted effect of over 55% in size
# Target sequence (P10636 561-689 P618L limits assumed): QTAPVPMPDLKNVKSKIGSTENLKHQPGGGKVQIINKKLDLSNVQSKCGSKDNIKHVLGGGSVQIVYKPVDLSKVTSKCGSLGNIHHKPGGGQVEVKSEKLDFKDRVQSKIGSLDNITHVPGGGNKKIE
#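 Recombinant human tau K18 fragment […] carrying P301L, 15 uM unlabeled plus 0.24 uM Alexa 594-labeled, was fibrillized with 20 uM heparin in 100 mM sodium acetate pH 7 for 6 hr at 37 C; 30 uM ThT fluorescence read after 1 hr.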
# Tau fibril FP: blocks human tau fibril formation measured by polarization. actives 0.39% (n = 280,000). AID 1468. P10636. Potency, µM (series often up to 57.7 µM), for the others: at the top dose activity, negative = inhibition, usual class: inhibitors. K18 P301L tau heparin fibrillization, Alexa594 FP, 6 h; also: potency is read from the fitted curve at half-maximal effect; nearly all actives have a fitted effect of over 55% in size
#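 Steps: dispense K18 P301L tau (15 uM plus 0.24 uM Alexa 594 tracer, final) in pH 7 sodium acetate; add compound; add heparin (20 uM final); incubate 6 hr, 37 C; add ThT (30 uM final); after 1 hr ambient, read FP.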
# Sfp PPTase inh: Sfp phosphopantetheinyl transferase inhibition | Q9F4F7 | Biochemical Sfp PPTase activity, qHTS | Potency, µM, for inactives: largest response in the series, negative = inhibition, most hits filed as inhibitors | actives 3.5% (n = 310,000) | AID 1490;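 also: the enzyme is Sfp with the accession as filed and its product quenches rhodamine fluorescence; potency is read from the fitted curve at half-maximal effect; 0% = enzyme reaction without inhibitor and -100% = no enzyme wells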
#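 Reaction rates are the 30-min fluorescence difference (ex 525, em 598 nm) in wells containing 15 nM Sfp, 5 uM rhodamine-CoA and 12.5 uM BHQ-2-YbbR at pH 7.6 with 10 mM MgCl2.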
# FBPA coupling cs: inhibits coupling enzyme system, counter-screen for aldolase hits | coupling enzyme system counterscreen, AmpLite Red fluorescence | activity change, negative = inhibition, % at 58.2 µM, hits read low | actives 0.67% (n = 290,000) | AID 2472; in the data active = activity change below about -30%
#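 Counterscreen lacking aldolase: glyceraldehyde-3-phosphate coupling-enzyme reagent preincubated 10 min at RT with compound (at 57.5 uM final), then substrate/coupling system with AmpLite Red added; fluorescence read at 525/598 nm after 20 min RT.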
# G9a inh: G9a (human) methyltransferase inhibition. G9a H3K9 monomethylation, AlphaScreen, 2 h. actives 8.8% (n = 350,000). Q96KQ7. Potency, µM (doses to about 102 µM), without a hit: at the highest dose activity, negative = inhibition, most hits filed as inhibitors; also: potency is read from the fitted curve at half-maximal effect; nearly all actives have a fitted effect of over 75% in size
# Target sequence (Q96KQ7 913-1193 limits assumed): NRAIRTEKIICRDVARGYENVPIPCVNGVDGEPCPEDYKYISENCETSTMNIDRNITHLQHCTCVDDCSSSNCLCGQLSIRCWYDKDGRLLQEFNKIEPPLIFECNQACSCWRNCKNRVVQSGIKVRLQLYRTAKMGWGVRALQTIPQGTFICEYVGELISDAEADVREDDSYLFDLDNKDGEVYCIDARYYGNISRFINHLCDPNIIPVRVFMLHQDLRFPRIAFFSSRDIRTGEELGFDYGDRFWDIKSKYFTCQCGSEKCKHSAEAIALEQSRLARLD
#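 Enzyme 20 nM + cpd, 15 min RT; add b-H3K9 pep 500 nM / SAM 20 uM; 2 h RT; anti-H3K9me1 Ab 0.5 ug/mL + SA donor / anti-rabbit acceptor beads 20 ug/mL each, 10 min; AlphaScreen read.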
# Tau fluor counter: counter-screen for tau fibril formation inhibitors; actives 0.93% (n = 280,000); AID 1463; tau K18 P301L Alexa594 fluorescence, heparin fibrillization; Potency, µM (highest dose often 57.7 µM), without a hit: top-dose activity change, negative = decrease; also: potency is read from the fitted curve at half-maximal effect; nearly all actives have a fitted effect of over 55% in size
#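 Human tau K18 P301L (15 uM unlabeled, 0.24 uM Alexa 594-labeled) in 100 mM sodium acetate pH 7 with 20 uM heparin, 6 hr at 37 C. ThT 30 uM added, 1 hr ambient; Alexa 594 FP and total fluorescence read at 555/632 nm.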
# The depositor's hits bear a star; u = inconclusive; x = no result shown; ! = repeats disagree; [ ] = remark or other dose. Unless noted, calls follow the shape of the dose curve; as a rule, active = well fitted curve in the direction sought with a large enough effect; inconclusive = small, poorly fitted or top-dose-only effect, or another doubt; inactive = no such curve, though single readings can be large; an effect the other way counts as inactive or inconclusive. Unless noted, % is scaled to controls: 0 for no effect and ±100 for the full control effect.
SMILES,Tau fibril ThT,Tau fibril FP,Sfp PPTase inh,FBPA coupling cs,G9a inh,Tau fluor counter
CC(C)C[C@H](NC(=O)CNC(=O)[C@H](CCC(N)=O)NC(=O)[C@H](Cc1ccc(O)cc1)NC(=O)[C@@H](NC(=O)[C@H](Cc1ccc(O)cc1)NC(=O)CNC(=O)[C@@H](N)CCCN=C(N)N)C(C)C)C(=O)O,x,x,0%,7,x,x
COc1cc(C2c3cc4c(cc3C(OC(C)=O)[C@H]3COC(=O)C23)OCO4)cc(OC)c1OC (some centres not stated),-6%,-8%,u,-8,x,-17%
CC(CO)NC(=O)C1C=C2c3cccc4[nH]cc(c34)C[C@H]2N(C)C1 (some centres not stated),u,4%,23%,0,-31%[2.33 µM],u
Oc1cc2c(cc1CN1CCN(c3ccc(F)cc3)CC1)OCO2,x,x,8%,-9,8.9µM*,x
COP(=O)(OC)C1(O)C(=O)Nc2ccc(Br)cc21 (configuration not stated),-10%,-5%,-1%,-3,8.9µM*,-9%
COc1cccc(N=Nc2c(O)[nH]c(=S)[nH]c2=O)c1,7.1µM*,-5%,-19%,1,50µM*,-20%
C=CCn1c(O)c(C(C)=O)c(=O)[nH]c1=O (tested in a mixture with another compound),-6%,1%,-2%,1,45µM*,1%
O=[N+]([O-])c1ccc(C[n+]2c(-c3ccccc3)cc(-c3ccccc3)cc2-c2ccccc2)cc1,x,x,x,x,-19%[2.33 µM],x
CC/C(=N\NC(=O)c1ccccc1)c1c(O)n(Cc2ccccc2)c(=O)[nH]c1=O,u,3%,12%,4,u,-23%
CC(=O)Nc1c(I)c(C(=O)O)c(I)c(N(C)C(C)=O)c1I,x,x,29%,x,u,x
O=C1NC(=O)N(c2ccc(Br)cc2)C(=O)/C1=C/c1ccsc1,u,-6%,32µM*,2,20µM*,-15%
NC[C@H](CP(=O)(O)O)c1ccc(Cl)cc1,-8%,-4%,-2%,0,x,-7%
O=C(CSc1ccc(-c2ccco2)nn1)Nc1ccccc1,u,-13%,32µM*,-3,20µM*,-24%
O=C(CSc1oc(-c2ccccc2)nc1S(=O)(=O)c1ccc(Cl)cc1)Nc1ccc(F)cc1,2%,u,x,x,u,-25%
Cc1ccccc1CN1CCN(C(=O)Cc2ccccc2)CC1,-4%,-7%,-3%,3,16µM*,-6%
CC(CO)NC(=O)C1C=C2c3cccc4[nH]cc(c34)CC2N(C)C1 (configuration not stated),u,u,17%,x,16µM*,u
CC[C@]1(c2cccc(O)c2)CCCCN(C)C1,x,x,19%,1,20%[21.5 µM],x
CCOC(=O)c1cnc2c(ccc3ccccc32)c1Nc1ccc(N(C)C)cc1,u,-4%,x,x,2.5µM*,u
O=C1NC(=O)C2(Cc3ccccc3N3CCCC32)C(=O)N1c1cccc(Cl)c1 (configuration not stated),u,-1%,-11%,1,32µM*,-17%
COc1ccc(CN2CCN(c3ccccc3)CC2)c(C)c1C,u,-2%,u,2,11µM*,-26%
N[C@@]1(C(=O)O)CC[C@H](C(=O)O)C1,-10%,4%,u,0,x,-9%
COc1cc(OC)cc(C(=O)N2CCC(N3CCN(c4ccccc4)CC3)CC2)c1,-4%,-2%,45µM*,-4,2.8µM*,3%
CCNN,x,x,u,-5,x,x
Cc1ccc2nc3sc(=O)sc3nc2c1,x,x,u,2,x,x
COc1ccccc1N1CCN(C2CCN(C(=O)c3cccs3)CC2)CC1,-4%,7%,-11%,0,28µM*,0%
CN1C(=O)NC(=O)/C(=C/c2ccc([N+](=O)[O-])s2)C1=O,x,28µM*,11µM*,-21,7.1µM*,u
CN1CCc2nc(SCC(=O)OC(C)(C)C)c(C#N)cc2C1,u,-2%,-14%,-23,50µM*,-16%
CCOC(=O)c1ccc(NC(c2ccc(N(C)C)cc2)P(=O)(OC(C)C)OC(C)C)cc1 (configuration not stated),-17%,3%,-6%,-4,35µM*,-19%
O=C1C(I)=CC(=C(c2cc(I)c(O)c(I)c2)c2ccccc2C(=O)O)C=C1I,x,x,32µM*,x,u,x
